# A selection: hits, their analogues and other compounds. The true share with any hit is near 3.9%.
# SARS 3CLpro inh – SARS-CoV 3CLpro protease inhibition. P0C6X7. recombinant SARS-CoV 3CLpro, quenched FRET peptide cleavage. inhibition, % at 6 µM. AID 1706. 0.14% of 290,000 active; in the data active means inhibition above about 12%
# FBA Mtb inh – inhibitors of M. tuberculosis fructose-bisphosphate aldolase. purified M. tuberculosis FBA, fluorescence read-out. inhibition, % at 1 µM. P9WQA3. 2.3% of 360,000 active. AID 588726; in the data active means inhibition above about 27%
# GDH-TPI counter – counter-screen for M. tuberculosis FBA inhibitors: GDH-TPI coupled enzymes; GDH-TPI coupled enzyme counterscreen, NADH absorbance; inhibition, % at 4.8 µM; 1.2% of 360,000 active; in the data active means inhibition above about 30%
# Vc quorum ag – quorum light induction in luxS cqsA deficient V. cholerae; V. cholerae BH1578 lux reporter, luminescence, 6 h; 0.16% of 350,000 active; activation, % at 18.7 µM; in the data active means activation mostly above about 9.7%, no sharp cut-off
# PrPC surface inh – inhibitors of human cell surface prion protein PrPC; TR-FRET read-out; inhibition, % at 13.8 µM; 0.43% of 370,000 active; in the data active means inhibition above about 24%
# PrPC confirm – confirmation of inhibitors of cell surface human prion protein. shares compounds with PrPC surface inh. cell surface PrPC level, TR-FRET. inhibition, % at 13.8 µM. 65% of 1,500 active. AID 743200; in the data active means inhibition above about 25%
# LD9 tox – counter-screen for PrPc inhibitors: cytotoxicity in LD9 cells; 29% of 1,500 active; AID 743201; luminescence viability; inhibition, % at 13.8 µM; shares compounds with PrPC surface inh; in the data active means inhibition above about 9.5%
# Numbers stand for hits; . = inactive; / = no result shown.
SMILES,SARS 3CLpro inh,FBA Mtb inh,GDH-TPI counter,Vc quorum ag,PrPC surface inh,PrPC confirm,LD9 tox
Cc1ccc(C)c(N(CC(=O)NC2CCCC2)C(=O)c2oc(C(C)(C)C)cc2C)c1,.,.,.,.,.,/,/
CCOc1ccc(CCNS(=O)(=O)c2ccc3c(c2)N(C(C)=O)CCO3)cc1OCC,.,.,.,.,.,/,/
Cc1cccc(C)c1-n1c(SCC(=O)N2CC(=O)Nc3ccccc32)nc2ccccc2c1=O,.,.,.,.,27,.,.
CNC(=O)c1nnsc1S(=O)(=O)c1ccc(Cl)cc1,.,.,.,.,25,.,80
Cc1cc(OCc2ccccc2)ccc1/C(O)=C1/C(=O)C(=O)N(Cc2cccnc2)C1c1ccncc1 (centres undefined),.,.,38,.,34,54,.
Cc1cc(C)c(-c2csc(NC(=O)/C=C/c3cccs3)n2)c(C)c1,.,.,.,.,45,41,.
Nc1nc(-c2cccs2)c(-c2cccs2)s1,.,.,.,.,25,.,.
CCCCN1CCN(C(=O)c2cn(C(C)c3ccccc3)nn2)CC1 (centres undefined),/,/,/,/,.,/,/
O=C(Nc1ccccc1)c1cc(C2COCCN2C(=O)C2CC2)on1 (centres undefined),/,.,.,.,.,/,/
NC(=O)c1[nH]cnc1N,.,.,.,.,.,/,/
CC(C)c1oc(=O)cc2c1[C@@H](O)[C@H]1OC(=O)[C@@]3(C)C[C@@H](O)[C@@H](O)[C@@]2(C)C13 (some centres undefined),.,.,.,.,64,58,11
CC(=O)N1c2ccc(S(=O)(=O)N3CCCC3)cc2CC1C(=O)Nc1cc(C)cc(C)c1 (centres undefined),.,.,.,.,.,/,/
Cc1ccc(S(=O)(=O)N2C[C@H]3C(=O)C[C@@H](c4ccccc4)N(S(=O)(=O)c4ccc(C)cc4)[C@H]3C[C@H]2c2ccc(Cl)cc2)cc1,/,.,.,.,.,/,/
Cc1ccc(NC(=O)c2nc(S(=O)(=O)Cc3ccccc3)ncc2Cl)cc1,.,.,.,.,84,56,92
CC(C)c1cc(C(=O)N2CCCC(C(=O)c3ccc4ccccc4c3)C2)on1 (centres undefined),.,.,.,.,.,/,/
OCCCn1c(C(CO)Nc2nc(-c3ccc(Cl)cc3)cs2)nc2ccccc21 (centres undefined),/,.,.,.,.,/,/
Cc1nc(-c2ccc(S(=O)(=O)Nc3ccc(Br)cc3Cl)s2)cs1,.,.,.,.,37,53,.
Nc1ncnc2c(C3OC(CO)C(O)C3O)c[nH]c12 (centres undefined),/,.,.,.,57,61,91
Cc1nc2ccc(C(=O)NCCc3c[nH]c4ccccc34)cn2c1N(C)C(=O)CCc1ccccc1,/,.,.,.,.,/,/
COC(=O)[C@]12C[C@H](CC(=O)N3CCCCC3)C(=O)N(CCC3=CCCCC3)C1=C[C@H](COCc1ccccc1)O[C@@H]2C,/,/,/,/,.,/,/
COc1ccccc1C1C2=C(CC(C)(C)CC2=O)N(CC(=O)O)C2=C1C(=O)CC(C)(C)C2,.,.,.,.,.,/,/
Oc1ccc(CN2CCc3ccccc3C2)c2cccnc12,.,.,.,.,27,35,28
CC(C)(C)c1ccc(S(=O)(=O)Nc2ccc(C(O)(C(F)(F)F)C(F)(F)F)cc2)cc1,/,.,.,.,26,.,.
O=S(=O)(Nc1cccc2cccnc12)c1ccccc1,.,.,.,.,54,39,81
Cc1c(C(=O)Nc2ccc(-c3nnc4n3CCCCC4)cc2)oc2ccc(Br)cc12,.,.,.,.,40,49,.
SMILES,SARS 3CLpro inh,FBA Mtb inh,GDH-TPI counter,Vc quorum ag,PrPC surface inh,PrPC confirm,LD9 tox
CCOCC(=O)Nc1ccccc1C(=O)O,.,.,.,.,.,/,/
CCC(Sc1nc(-c2ccccc2)c(C#N)c(=O)[nH]1)C(=O)Nc1nnc(C)s1 (centres undefined),.,.,.,.,28,48,.
CC(=O)NC(=S)Nc1ccc(NC(=O)COc2ccc(Cl)cc2)cc1,.,.,.,/,41,.,.
COC(=O)/C=C/S(=O)(=O)c1ccc(NC(C)=O)cc1,.,.,.,.,77,.,94
Cc1cc(NC(=O)c2sc(Nc3ccc(F)cc3)nc2N)no1,.,.,.,.,26,26,13
CCC(CO)NS(=O)(=O)c1cc(-c2nn(C)c(=O)c3ccccc23)ccc1C (centres undefined),.,.,.,.,.,/,/
CC(C)c1oc(=O)cc2c1[C@@H](O)[C@H]1OC(=O)[C@@]3(C)CC[C@@H](O)[C@@]2(C)C13 (some centres undefined),.,.,.,.,62,52,13
N#Cc1c(-c2ccco2)nc(SCc2ccc(F)cc2)[nH]c1=O,.,.,.,.,95,121,.
C=C[C@@]1(C)CC(=O)[C@]2(O)[C@@]3(C)[C@@H](O)CCC(C)(C)[C@@H]3[C@H](O)[C@H](OC(C)=O)[C@@]2(C)O1,/,.,.,.,34,26,.
C=CCN(Cc1ccc2c(c1)OCO2)C(C#CCCCC)C(C)C (centres undefined),/,/,/,/,.,/,/
COC(=O)COc1coc(CN2CCN(c3cccc(Cl)c3)CC2)cc1=O,.,.,.,.,.,/,/
COc1ccccc1NC(=S)N1CCC(C(=O)c2ccc(F)cc2)CC1,.,.,.,.,.,/,/
C=C1C(=O)C2=CC1CCC(=O)C1(C)CCC(OC(C)=O)C(C)(C)C1CC2O (centres undefined),/,.,.,.,.,/,/
Cc1cccc(C)c1NC(=O)C(c1ccccc1)N1CCN(C/C=C/c2ccccc2)CC1 (centres undefined),/,.,/,/,.,/,/
CCCCCCCn1c2c(c(=N)c3ccccc31)CCC2,.,.,.,.,30,31,15
COC(=O)C1CN(Cc2cn(Cc3ccc(F)cc3)nn2)CCS(=O)(=O)N1Cc1ccccc1 (centres undefined),/,/,/,/,.,/,/
COC(=O)c1cc(S(=O)(=O)Nc2cccc(-c3cnco3)c2)oc1C,.,.,.,.,/,/,/
Cc1c(C)c2ccc(OCC(=O)N[C@@H](Cc3c[nH]c4ccccc34)C(=O)O)cc2oc1=O,.,.,.,.,.,/,/
Cc1ccc(-c2cc(C(=O)NCc3ccco3)c3ccccc3n2)o1,.,.,.,.,.,/,/
Fc1cccc(Cc2c(-c3ccco3)nc3ccc(Br)cn23)c1,/,.,/,/,51,70,.
CC(=O)Oc1ccc(C(=O)Nc2ccccc2NC(=O)c2ccc(OC(C)=O)cc2)cc1,.,.,.,.,.,/,/
COc1ccc(CCNC(=O)CSc2nn3c(=O)c(C)nnc3s2)cc1OC,.,.,.,.,25,.,.
Cc1cccc(OCCC(=O)Nc2c(C)n(C)n(-c3ccccc3)c2=O)c1,.,.,.,.,.,/,/
Cc1cccc(NC(=O)Cn2cc(C(=O)C3CC3)c3ccccc32)c1C,.,.,.,.,31,.,22

# Source: PubChem (several laboratories)
